Broadly, the inhibition is the change of the read-out against control, counted positive when it falls.

Data on 7 molecules can be found in ChEMBL document CHEMBL1961873, “Compounds: GSK PKIS; Assays: Nanosyn kinase panel” (2012).

Assay [1] concerns the target Leukocyte tyrosine kinase receptor (Homo sapiens) (UniProt P29376). The conditions noted are these: at 1 µM.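 Note: each value is the mean inhibition of LTK.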
The target of assay [2] is Tyrosine-protein kinase Lyn (Homo sapiens) (UniProt P07948). The conditions noted are these: at 0.1 µM.
Assay [3] has the same target. The conditions noted are these: at 1 µM.
The target is the same in assay [4]. The conditions noted are these: at 0.1 µM. The source holds these as a separate data set.
Assay [5] has the same target. The conditions noted are these: at 1 µM. This is another data set of the same source.
Assay [6] addresses T1, Tyrosine-protein kinase Mer (Homo sapiens) (UniProt Q12866).
T1 sequence (whole entry): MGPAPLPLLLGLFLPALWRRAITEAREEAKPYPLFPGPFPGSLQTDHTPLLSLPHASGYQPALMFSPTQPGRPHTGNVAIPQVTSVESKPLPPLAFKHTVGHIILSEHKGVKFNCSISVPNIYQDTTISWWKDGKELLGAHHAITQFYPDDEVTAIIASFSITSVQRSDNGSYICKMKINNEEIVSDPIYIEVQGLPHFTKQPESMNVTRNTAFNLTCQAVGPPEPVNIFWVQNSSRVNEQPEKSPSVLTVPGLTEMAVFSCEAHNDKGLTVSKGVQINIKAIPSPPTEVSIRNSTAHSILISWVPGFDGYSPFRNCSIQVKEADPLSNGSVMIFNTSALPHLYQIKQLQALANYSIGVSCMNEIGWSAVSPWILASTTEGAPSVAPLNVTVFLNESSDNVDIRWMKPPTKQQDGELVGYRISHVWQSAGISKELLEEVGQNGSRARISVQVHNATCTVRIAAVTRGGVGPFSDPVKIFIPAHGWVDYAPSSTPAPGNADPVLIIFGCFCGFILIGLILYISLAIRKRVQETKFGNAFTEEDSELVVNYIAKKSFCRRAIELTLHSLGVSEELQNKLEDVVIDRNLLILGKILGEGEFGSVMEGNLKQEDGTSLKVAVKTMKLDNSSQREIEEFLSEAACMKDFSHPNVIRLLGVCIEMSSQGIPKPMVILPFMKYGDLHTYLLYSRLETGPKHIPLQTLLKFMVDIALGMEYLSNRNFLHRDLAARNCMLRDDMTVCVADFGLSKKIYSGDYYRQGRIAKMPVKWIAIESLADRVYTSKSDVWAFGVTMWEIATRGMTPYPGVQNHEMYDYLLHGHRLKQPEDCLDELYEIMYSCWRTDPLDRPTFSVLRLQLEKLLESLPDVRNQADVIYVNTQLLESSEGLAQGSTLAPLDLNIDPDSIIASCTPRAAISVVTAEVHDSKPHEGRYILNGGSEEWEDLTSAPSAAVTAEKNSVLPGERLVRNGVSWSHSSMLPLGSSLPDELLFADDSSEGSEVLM
Conditions: at 0.1 µM.

For assay [7], the target named is T1, Tyrosine-protein kinase Mer (Homo sapiens). The conditions noted are these: at 1 µM.
For assay [8], the target named is Hepatocyte growth factor receptor (Homo sapiens) (UniProt P08581). The conditions noted are these: at 0.1 µM.
Assay [9] has the same target. The conditions noted are these: at 1 µM.
The target of assay [10] is T2, Muscle, skeletal receptor tyrosine-protein kinase (Homo sapiens) (UniProt O15146).
T2 sequence (whole entry): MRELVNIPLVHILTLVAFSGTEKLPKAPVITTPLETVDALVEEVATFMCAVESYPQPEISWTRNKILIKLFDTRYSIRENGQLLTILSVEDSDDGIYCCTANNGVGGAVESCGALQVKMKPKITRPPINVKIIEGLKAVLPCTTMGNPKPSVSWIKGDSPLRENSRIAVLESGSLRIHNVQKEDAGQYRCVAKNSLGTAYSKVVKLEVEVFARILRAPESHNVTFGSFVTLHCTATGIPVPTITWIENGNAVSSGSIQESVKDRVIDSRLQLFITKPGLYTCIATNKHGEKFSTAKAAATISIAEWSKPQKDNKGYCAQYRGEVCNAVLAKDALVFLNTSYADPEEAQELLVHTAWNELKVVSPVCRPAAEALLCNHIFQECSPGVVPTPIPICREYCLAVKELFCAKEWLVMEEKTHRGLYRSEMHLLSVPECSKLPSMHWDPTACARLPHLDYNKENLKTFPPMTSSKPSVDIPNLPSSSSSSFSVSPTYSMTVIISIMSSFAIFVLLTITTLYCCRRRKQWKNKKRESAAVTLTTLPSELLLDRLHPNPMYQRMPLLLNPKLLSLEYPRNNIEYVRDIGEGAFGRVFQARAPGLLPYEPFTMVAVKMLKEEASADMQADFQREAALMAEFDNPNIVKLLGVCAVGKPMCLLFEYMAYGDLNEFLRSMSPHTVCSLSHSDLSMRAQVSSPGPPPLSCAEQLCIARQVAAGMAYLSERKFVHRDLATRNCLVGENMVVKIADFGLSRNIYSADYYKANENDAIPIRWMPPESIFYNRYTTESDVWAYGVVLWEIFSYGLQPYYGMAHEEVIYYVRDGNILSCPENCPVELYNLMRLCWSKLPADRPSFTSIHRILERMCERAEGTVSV
The conditions noted are these: at 0.1 µM.

Assay [11] has as its target T2, Muscle, skeletal receptor tyrosine-protein kinase (Homo sapiens). Conditions: at 1 µM.
Assay [12] deals with Platelet-derived growth factor receptor alpha (Homo sapiens) (UniProt P16234). The conditions noted are these: at 0.1 µM.
Assay [13] shares this target. Conditions: at 1 µM.
Assay [14] concerns Platelet-derived growth factor receptor alpha (Homo sapiens), P16234 [D842V]. The conditions noted are these: at 0.1 µM.
Assay [15] shares this test system. Conditions: at 1 µM.
Assay [16] deals with Platelet-derived growth factor receptor alpha (Homo sapiens), P16234 [T674I]. The conditions noted are these: at 0.1 µM.
For assay [17] the test system is unchanged. Conditions: at 1 µM.
Assay [18] relates to Platelet-derived growth factor receptor alpha (Homo sapiens), P16234 [V561D]. Conditions: at 0.1 µM.
For assay [19] the test system is unchanged. The conditions noted are these: at 1 µM.
Assay [20] addresses Platelet-derived growth factor receptor beta (Homo sapiens) (UniProt P09619). The conditions noted are these: at 0.1 µM.

Hepatocyte growth factor receptor (Homo sapiens), sequence (P08581 whole entry): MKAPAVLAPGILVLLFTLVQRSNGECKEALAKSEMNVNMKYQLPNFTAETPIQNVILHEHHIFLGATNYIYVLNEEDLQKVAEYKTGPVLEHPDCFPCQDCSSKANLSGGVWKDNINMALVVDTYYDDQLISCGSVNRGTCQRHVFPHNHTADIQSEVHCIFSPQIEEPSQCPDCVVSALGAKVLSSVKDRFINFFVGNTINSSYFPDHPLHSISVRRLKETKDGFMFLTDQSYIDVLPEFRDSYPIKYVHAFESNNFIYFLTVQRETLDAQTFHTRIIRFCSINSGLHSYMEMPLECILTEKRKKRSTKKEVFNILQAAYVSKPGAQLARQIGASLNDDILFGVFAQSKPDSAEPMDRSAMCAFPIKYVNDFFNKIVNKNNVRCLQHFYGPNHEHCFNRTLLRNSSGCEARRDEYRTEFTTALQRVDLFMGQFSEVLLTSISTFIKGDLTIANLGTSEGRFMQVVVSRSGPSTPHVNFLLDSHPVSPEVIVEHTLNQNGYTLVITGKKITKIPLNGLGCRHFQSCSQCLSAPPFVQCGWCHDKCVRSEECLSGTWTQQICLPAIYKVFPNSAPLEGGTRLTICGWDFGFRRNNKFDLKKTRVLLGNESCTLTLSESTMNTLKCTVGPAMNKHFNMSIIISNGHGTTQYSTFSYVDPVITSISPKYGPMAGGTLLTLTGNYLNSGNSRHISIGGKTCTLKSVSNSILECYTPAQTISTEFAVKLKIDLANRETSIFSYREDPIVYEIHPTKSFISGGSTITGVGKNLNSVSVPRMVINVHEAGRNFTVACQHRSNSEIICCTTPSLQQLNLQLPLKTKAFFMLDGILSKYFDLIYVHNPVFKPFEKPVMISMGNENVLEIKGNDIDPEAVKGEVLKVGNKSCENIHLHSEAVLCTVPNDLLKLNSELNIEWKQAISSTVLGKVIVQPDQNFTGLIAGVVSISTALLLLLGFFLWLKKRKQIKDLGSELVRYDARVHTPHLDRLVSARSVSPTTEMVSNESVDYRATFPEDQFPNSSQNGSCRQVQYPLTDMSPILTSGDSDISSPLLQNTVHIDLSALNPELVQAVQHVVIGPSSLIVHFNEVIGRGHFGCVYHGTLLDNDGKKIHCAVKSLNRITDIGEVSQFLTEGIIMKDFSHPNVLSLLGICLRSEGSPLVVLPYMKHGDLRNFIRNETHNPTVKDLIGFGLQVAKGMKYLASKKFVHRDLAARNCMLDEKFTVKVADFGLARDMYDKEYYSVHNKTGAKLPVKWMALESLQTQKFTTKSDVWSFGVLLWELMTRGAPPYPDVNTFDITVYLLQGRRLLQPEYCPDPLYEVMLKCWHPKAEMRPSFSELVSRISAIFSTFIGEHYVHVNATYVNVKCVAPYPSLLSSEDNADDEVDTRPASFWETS
Platelet-derived growth factor receptor alpha (Homo sapiens), P16234 [T674I], sequence (P16234 whole entry T674I): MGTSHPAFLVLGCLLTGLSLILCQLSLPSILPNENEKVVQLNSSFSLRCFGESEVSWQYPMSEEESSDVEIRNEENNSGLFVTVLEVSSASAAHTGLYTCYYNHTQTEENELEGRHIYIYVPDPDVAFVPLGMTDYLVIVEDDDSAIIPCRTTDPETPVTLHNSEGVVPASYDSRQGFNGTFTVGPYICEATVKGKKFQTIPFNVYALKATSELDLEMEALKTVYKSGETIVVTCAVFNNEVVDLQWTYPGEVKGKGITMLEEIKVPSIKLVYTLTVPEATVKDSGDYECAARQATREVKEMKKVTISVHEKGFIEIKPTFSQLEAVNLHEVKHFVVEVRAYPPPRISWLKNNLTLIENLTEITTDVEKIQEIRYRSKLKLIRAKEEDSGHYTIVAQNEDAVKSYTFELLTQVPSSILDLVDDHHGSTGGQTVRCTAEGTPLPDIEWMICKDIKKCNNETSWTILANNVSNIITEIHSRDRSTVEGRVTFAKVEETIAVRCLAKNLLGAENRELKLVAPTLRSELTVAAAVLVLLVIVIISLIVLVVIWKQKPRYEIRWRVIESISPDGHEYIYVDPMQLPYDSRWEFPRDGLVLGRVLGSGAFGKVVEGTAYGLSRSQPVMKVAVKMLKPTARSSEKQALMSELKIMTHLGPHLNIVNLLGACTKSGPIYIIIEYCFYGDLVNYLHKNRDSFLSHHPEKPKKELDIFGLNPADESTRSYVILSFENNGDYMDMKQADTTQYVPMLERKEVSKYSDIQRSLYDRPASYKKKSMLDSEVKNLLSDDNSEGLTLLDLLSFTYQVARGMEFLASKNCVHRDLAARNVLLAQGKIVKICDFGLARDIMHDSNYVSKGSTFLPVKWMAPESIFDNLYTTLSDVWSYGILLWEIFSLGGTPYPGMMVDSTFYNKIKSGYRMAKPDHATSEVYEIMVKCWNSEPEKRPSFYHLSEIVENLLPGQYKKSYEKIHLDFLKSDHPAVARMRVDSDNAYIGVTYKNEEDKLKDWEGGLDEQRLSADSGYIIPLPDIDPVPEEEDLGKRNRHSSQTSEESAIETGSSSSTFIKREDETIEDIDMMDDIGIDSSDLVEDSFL
Tyrosine-protein kinase Lyn (Homo sapiens), sequence (P07948 2-512 limits assumed): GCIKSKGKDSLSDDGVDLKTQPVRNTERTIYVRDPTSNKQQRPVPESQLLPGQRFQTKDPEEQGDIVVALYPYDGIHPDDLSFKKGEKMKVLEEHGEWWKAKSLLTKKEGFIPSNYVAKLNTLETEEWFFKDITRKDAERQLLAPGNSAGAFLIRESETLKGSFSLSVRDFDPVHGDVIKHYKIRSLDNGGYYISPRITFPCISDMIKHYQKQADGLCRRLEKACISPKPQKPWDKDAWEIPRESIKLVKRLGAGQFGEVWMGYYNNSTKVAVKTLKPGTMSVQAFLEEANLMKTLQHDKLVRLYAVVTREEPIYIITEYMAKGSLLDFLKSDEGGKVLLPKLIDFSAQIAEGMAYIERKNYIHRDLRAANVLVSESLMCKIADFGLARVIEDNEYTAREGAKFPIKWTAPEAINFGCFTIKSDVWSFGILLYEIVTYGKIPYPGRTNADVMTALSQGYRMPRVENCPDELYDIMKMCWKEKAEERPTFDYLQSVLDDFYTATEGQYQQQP
Platelet-derived growth factor receptor alpha (Homo sapiens), sequence (P16234 whole entry): as the sequence (P16234 whole entry T674I) above, with I674T counted along it
Leukocyte tyrosine kinase receptor (Homo sapiens), sequence (P29376 whole entry): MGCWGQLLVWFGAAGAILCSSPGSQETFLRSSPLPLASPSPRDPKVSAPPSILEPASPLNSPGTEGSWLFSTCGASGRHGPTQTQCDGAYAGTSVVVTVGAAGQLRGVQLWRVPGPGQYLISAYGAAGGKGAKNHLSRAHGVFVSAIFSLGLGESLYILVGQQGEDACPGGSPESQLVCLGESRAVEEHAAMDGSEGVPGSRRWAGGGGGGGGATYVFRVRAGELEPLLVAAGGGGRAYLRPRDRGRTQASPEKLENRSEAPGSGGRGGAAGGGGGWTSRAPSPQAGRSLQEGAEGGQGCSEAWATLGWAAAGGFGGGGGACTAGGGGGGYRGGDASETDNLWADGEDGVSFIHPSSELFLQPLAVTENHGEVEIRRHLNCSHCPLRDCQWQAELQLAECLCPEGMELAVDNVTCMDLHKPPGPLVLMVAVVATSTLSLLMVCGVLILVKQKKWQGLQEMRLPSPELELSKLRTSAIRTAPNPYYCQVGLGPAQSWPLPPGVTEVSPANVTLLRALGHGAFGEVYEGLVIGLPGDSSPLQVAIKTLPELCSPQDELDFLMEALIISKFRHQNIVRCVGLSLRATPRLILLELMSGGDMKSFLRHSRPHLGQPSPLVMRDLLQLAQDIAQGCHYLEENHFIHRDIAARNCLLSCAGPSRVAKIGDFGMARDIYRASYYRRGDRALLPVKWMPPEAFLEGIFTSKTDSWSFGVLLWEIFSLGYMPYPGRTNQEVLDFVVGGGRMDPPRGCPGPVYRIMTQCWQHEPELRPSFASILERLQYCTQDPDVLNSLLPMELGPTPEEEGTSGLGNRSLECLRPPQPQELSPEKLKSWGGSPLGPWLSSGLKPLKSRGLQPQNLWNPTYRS

In the case of `COc1ccc(-c2nn3ncccc3c2-c2ccnc(Nc3cccc(C(F)(F)F)c3)n2)cc1`, the inhibition in assay [1] came to 2.59%; in assay [2], 4.45%; in assay [3] it was 12.7%; in [4], 3.78%; in assay [5], 10.3%; in assay [6], 1.45%. In addition, the inhibition amounted to 3.23% in [7]; 6.61% in assay [8]; 12.1% in assay [9]; 2.37% in assay [10]; 1.14% in [11]; 1% in assay [12]. Further, the inhibition in assay [13] is 5.9%; in assay [14], 1.64%; in [15], 3.19%; in [16], 2.26%; in assay [17] it was 5.13%; in [18] it was 1.12%. The inhibition was 5.31% in [19] and -0.23% in [20].

Take `C[C@@H](Oc1cc(-n2cnc3ccc(OC[C@@H](O)CO)cc32)sc1C(N)=O)c1ccccc1Cl`: the inhibition is 3.54% in assay [1]; -0.6% in assay [2]; 3.84% in [3]; -0.83% in assay [4]; 2.72% in assay [5]; 5.8% in assay [6]. The inhibition in assay [7] is 3.84%; in assay [8], -4.12%; in assay [9], -4.35%; in assay [10], 9.09%; in [11], 51.4%; in assay [12] it was 13.8%. For the same molecule, the inhibition in assay [13] was determined as 62.4%; in [14], 4.15%; in assay [15] it was 40.5%; in assay [16], 0.37%; in assay [17], 51.2%; in assay [18], 7.79%. The inhibition in assay [19] is 50.1%; in assay [20], 7.9%.

`NS(=O)(=O)c1ccc(Nc2cc(-c3cccc(O)c3)n[nH]2)cc1`: the inhibition came out at 3.32% in assay [1]; 6.83% in [2]; 8.1% in assay [3]; 3.6% in [4]; 3.96% in [5]; 0.91% in assay [6]. In addition, the inhibition came out at 6.51% in assay [7]; 5.16% in [8]; 2.36% in assay [9]; 4.32% in [10]; 12.9% in assay [11]; 16.7% in assay [12]. The inhibition came to 40.4% in assay [13]; 4.21% in [14]; 13.8% in assay [15]; 12.8% in [16]; 6.05% in assay [17]; 17.7% in assay [18]. Moreover, the inhibition in assay [19] was determined as 49%; in assay [20], 9.08%.

On to `Cc1cc(Cl)cc2c1NC(=O)C2=NNc1ccc(S(N)(=O)=O)cc1`, for which the inhibition in assay [1] was determined as 2.25%; in assay [2], 3.74%; in [3], 4.11%; in [4], 2.32%; in assay [5] it was 4.84%; in [6], 0.38%. In addition, the inhibition in assay [7] is 0.48%; in assay [8] it was -0.26%; in assay [9] it was 5.08%; in assay [10], 2.21%; in assay [11], 0.5%; in assay [12] it was 5.26%. In addition, the inhibition in [13] is 20.5%; in assay [14], 4.17%; in assay [15], 9.86%; in assay [16], 6.4%; in [17], 9.82%; in assay [18] it was 9.46%. Also, the inhibition is 25.8% in assay [19] and 2.83% in [20].

As for `CCOc1nccc2c1nc(-c1nonc1N)n2CC`, the inhibition in [1] was 2.99%; in assay [2], 3.8%; in assay [3], 6.05%; in [4] it was 2.33%; in assay [5] it was 4.84%; in [6], 3.54%. Further, the inhibition was 6.08% in [7]; 4.49% in assay [8]; 11.2% in [9]; 3.26% in assay [10]; 8.7% in [11]; 11.7% in assay [12]. The inhibition in [13] came to 19.1%; in [14] it was 1.89%; in assay [15], 6.37%; in assay [16] it was 10.8%; in assay [17], 9.83%; in [18] it was 6.37%. In addition, the inhibition in [19] was found to be 5.39%; in assay [20] it was 7.89%.

On to `Cc1ccc(C(=O)NC2CC2)cc1-c1ccc2[nH]ncc2c1`, for which the inhibition in assay [1] was -2.27%; in [2], -2.45%; in assay [3] it was -0.16%; in [4], -2.22%; in assay [5], -0.48%; in [6] it was -1.71%. In addition, the inhibition in [7] is 1.57%; in assay [8], -0.6%; in assay [9] it was -1.74%; in assay [10], 0.78%; in assay [11], 2.51%; in assay [12], 2.1%. For the same molecule, the inhibition is 13.4% in assay [13]; 1.95% in [14]; 4.58% in [15]; 1.44% in assay [16]; 2.76% in assay [17]; 3.49% in [18]. Moreover, the inhibition in [19] worked out at 13.8%; in [20] it was 1.82%.

On to `CCn1c(-c2nonc2N)nc2c(C#CC(C)(C)O)nc(OCCNC)cc21`, for which the inhibition was determined as 4.95% in [1]; 5.06% in assay [2]; 5.53% in assay [3]; 2.97% in assay [4]; 3.02% in assay [5]; 2.03% in [6]. The inhibition was determined as 2.24% in [7]; 4.48% in [8]; 0.4% in assay [9]; 1.71% in [10]; 3.32% in [11]; 3.73% in assay [12]. The inhibition in [13] was determined as 16.3%; in assay [14] it was 5.07%; in [15], 17.5%; in assay [16] it was 2.61%; in [17] it was 14.2%; in [18], 3.69%. In addition, the inhibition came to 11.1% in assay [19] and 3.31% in assay [20].
